Source: PubChem (National Center for Advancing Translational Sciences (NCATS))
Luciferase inh – Firefly luciferase inhibition profiling of diverse chemical library using quantitative high-throughput screening; purified P. pyralis luciferase, luminescence, biochemical; AID 1347043, 2019; Luciferin 4-monooxygenase (Photinus pyralis), P08659; Potency, µM (titrated, usually from 115 µM), hits mostly inhibitors; 76,000 tested, 2.5% active; note: nearly all actives have a fitted effect of over 65% in size
Target sequence (P08659 whole entry, looked up): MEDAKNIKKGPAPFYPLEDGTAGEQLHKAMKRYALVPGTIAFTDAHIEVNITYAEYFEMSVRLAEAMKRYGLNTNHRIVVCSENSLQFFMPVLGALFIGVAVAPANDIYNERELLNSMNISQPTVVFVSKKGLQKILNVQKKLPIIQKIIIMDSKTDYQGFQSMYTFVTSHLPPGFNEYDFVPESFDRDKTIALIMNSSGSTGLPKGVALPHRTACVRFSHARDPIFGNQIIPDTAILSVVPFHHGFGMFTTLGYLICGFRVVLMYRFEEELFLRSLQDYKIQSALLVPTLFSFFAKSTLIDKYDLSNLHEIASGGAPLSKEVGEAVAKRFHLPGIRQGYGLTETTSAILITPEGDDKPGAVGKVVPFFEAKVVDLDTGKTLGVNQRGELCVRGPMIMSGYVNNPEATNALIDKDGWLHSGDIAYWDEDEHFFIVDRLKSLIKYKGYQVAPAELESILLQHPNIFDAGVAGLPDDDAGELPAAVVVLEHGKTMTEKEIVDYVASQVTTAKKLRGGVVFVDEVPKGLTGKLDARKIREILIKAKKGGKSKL
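Inhibitors were tested against purified firefly luciferase in a biochemical, low-substrate format (both substrates at 10uM) and luminescence measured with a CCD imager.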
NIH3T3 tox – Cytotoxic Profiling in NIH 3T3 Cell Line of Diverse Libraries Using Quantitative High-Throughput Screening. NIH 3T3 viability, CellTiter-Glo ATP luminescence, 48-72 h. Potency, µM (highest dose often 96.7 µM), inactives show at the highest dose activity change, negative = cytotoxicity, usual class: inhibitors. 94,000 tested, 4.3% active. AID 1345082, 2018; note: nearly all actives have a fitted effect of over 55% in size
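Luminescent ATP readout (CellTiter-Glo, 10 min RT) after 48 or 72 hr compound exposure of NIH 3T3 cells seeded at 400 cells/well in 1536-well format; quantitative HTS.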
HEK cytotox – Cytotoxic Profiling in HEK 293 Cell Line of Diverse Libraries Using Quantitative High-Throughput Screening; Potency, µM (top dose mostly 115 µM), for inactives: at the highest dose activity change, negative = cytotoxicity, actives largely listed as inhibitors; 94,000 tested, 6.6% active; AID 1345083, 2018; HEK 293 viability, ATP luminescence (CellTiter-Glo), 48-72 h; note: nearly all actives have a fitted effect of over 60% in size
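Cytotoxicity was scored by loss of ATP-coupled luminescence (CellTiter-Glo) in HEK 293 cells. Compound treatment ran 48 or 72 hr at 37 degree Celsius, 5% CO2, 95% humidity.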
hNpr1 antagonist – Natriuretic polypeptide receptor (hNpr1) antagonism - Primary qHTS; HEK293 hNpr1 GloSensor cGMP, ANP-stimulated luminescence; 76,000 tested, 1.6% active; Atrial natriuretic peptide receptor 1 (Homo sapiens), P16066; Potency, µM (highest dose often 46.3 µM), for inactives: at the highest dose activity change, negative = inhibition, hits mostly inhibitors; calls by dose curve; note: nearly all actives have a fitted effect of over 60% in size
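Compound pre-incubated 30 min at room temperature on GloSensor-loaded HEK293 cells stably carrying hNpr1 and the pGS-40F cGMP biosensor. Stimulation uses hNppA at 0.1 nM final; luminescence is taken at baseline and 20 min post-agonist.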
* = called active by the depositor; i = inactive; ? = inconclusive; nt = no result shown; [ ] = dose if it differs, or a comment. Shown are actives, neighbours in structure and some others; about 11% of the full set was active somewhere. Unless noted, calls come from the whole dose curve; as a rule, active = well fitted curve in the direction sought with a large enough effect; inconclusive = small, poorly fitted or top-dose-only effect, or another doubt; inactive = no such curve, though single readings can be large; an effect the other way counts as inactive or inconclusive. % is set by controls: 0 for no effect and ±100 for the full control effect; potency is the fitted concentration of half-maximal effect.

SMILES	Luciferase inh	NIH3T3 tox	HEK cytotox	hNpr1 antagonist
Cc1nc(N2CCN(C(=O)c3ccc(C#N)cc3)CC2)cc(C(F)(F)F)n1	i	-11%	5%	-3%
CO[C@H]1C(=O)N(C(C)C)[C@H]1C1CCN(C(=O)Cn2ccc(C)n2)CC1	25µM*	-1%	0%	0%
Cc1ccc(NC(=O)N2CCC(n3c(C)cnc3C3CCOCC3)CC2)cc1C	i	-1%	-4%	2%
O=C(Cc1ccc2c(c1)OCO2)N1CCOCC2(CN(Cc3cc(F)cc(F)c3)C2)C1	i	35µM*	56µM*	4%[70.6 µM]
COc1ccc(OC)c(CN2CCNc3cc(-c4ccnc(C)c4)ncc3C2)c1	?	?	100µM*	4%[70.6 µM]
O=C(Nc1nc2c(s1)CCCC2)C1CC(=O)N(c2n[nH]c3ccccc23)C1 (stereo not given)	i	-24%	?	-17%
COc1cccc(-c2ccc(C(=O)N3CCC(NC(=O)c4ccccc4C)CC3)cc2)c1	nt	40µM*	?	nt
COc1ccc(-c2ccnc(-c3nnc(C)n3CCN3CCOCC3)c2)cc1OC	i	100µM*	-25%[172 µM]	1%[70.6 µM]
CC(C)CNC(=O)CC(c1cccc([N+](=O)[O-])c1)c1c[nH]c2ccccc12 (stereo not given)	i	?	79µM*	-16%
COc1ccc(F)cc1-c1ccc(CN2CCC(NC(=O)c3ccc(C(F)(F)F)cc3)C2)cc1 (stereo not given)	nt	?	20µM*	nt
CC1=C[C@@H](CNC(=O)CC(C)(C)CC(=O)O)[C@H](C(C)C)C[C@H]1Cc1nc2ccccc2n1C	i	?	-18%	7%
Cc1cccc(CN2CCCC3(CCN(c4cc(C)c5ccccc5n4)C3)C2=O)c1 (stereo not given)	i	?	35µM*	-29%
CN(CCNC(=O)c1c(-c2ccccc2)cc(=O)n2c1CCC2)C1CCCCC1	nt	-25%	?	nt
COc1ccc(-c2cc(-c3cnn(C)c3)cn3cncc23)cc1	i	35µM*	?	-18%[70.6 µM]
O=C(NC1CCCC1)N1CCCC(C(=O)N2CCCC(c3nc4ncccc4[nH]3)C2)C1 (stereo not given)	nt	-23%	0%	nt
COc1ccc(-c2cnc3[nH]cc(CC(N)=O)c3c2)cc1OC	i	10µM*	?	-2%[70.6 µM]
O=C(c1cccs1)N1CCc2nn(Cc3ccccc3)c(=O)n2CC1	nt	-20%	-18%	nt
COc1ccc2[nH]cc(CCNC(=O)C3Cn4cccc4C(=O)N3Cc3ccccc3)c2c1 (stereo not given)	i	-21%	-14%	-13%
Cn1ncc2c(C(=O)N3CCOCC3)cc(-c3ccccc3)nc21	nt	-11%[138 µM]	-10%[172 µM]	nt
CSc1ccc(NC(=O)c2ccc3c(c2)N(C)C2CCCCN2C3=O)cc1 (stereo not given)	45µM*	?	?	-1%
C#CCNC(=O)[C@@H]1CCCN1c1nccc(Nc2ccccc2OC)n1	nt	-5%	-5%	nt
COc1ccc(-c2ccc3nnc(CNC(=O)c4cccn4C)n3n2)cc1	i	-17%	-12%	0%
Cc1ccccc1-c1cnc2[nH]cc(CC(=O)Nc3ccccc3)c2c1	i	40µM*	?	?
CC(C)(O)CCc1cccc(C(=O)NCc2ccccc2Cn2cccn2)c1	i	22µM*	-23%	-11%
COc1cccc(-c2nc(N3CCOCC3)cc3c2CN(C)C3=O)c1	i	16µM*	?	4%[70.6 µM]
SMILES	Luciferase inh	NIH3T3 tox	HEK cytotox	hNpr1 antagonist
Cc1ccccc1-c1cnc2[nH]cc(CC(=O)NC3CCOCC3)c2c1	i	?	?	-17%[70.6 µM]
Cc1cnc(CC2CCN(S(=O)(=O)c3cccc(F)c3)C2)n1C(C)C (stereo not given)	i	-19%	?	0%
CCC(CC)C(=O)N1CCC2(CCc3nn(CCOC)c(=O)n3CC2)CC1	nt	-11%	i	nt
CC(C)CCN1CCOc2cc(C(=O)Nc3ccc4cn[nH]c4c3)ccc2C1	?	?	89µM*	-24%[70.6 µM]
O=C(NCCc1ccccc1)C1CCCN(c2nccc(Nc3ccccc3F)n2)C1 (stereo not given)	nt	22µM*	?	nt
CSc1ccc(-c2cccc(CN3CCC(NC(=O)Nc4ccccc4)CC3)c2)cc1	nt	14µM*	?	nt
COc1ccc(NC(=O)c2ccc3c(c2)NC(C)(COc2ccc4[nH]ccc4c2)CO3)cn1 (stereo not given)	i	?	?	-27%
O=C1CC2(CCN(C(=O)C3CCCN(C(=O)Nc4ccccc4)C3)CC2)Oc2ccccc2N1 (stereo not given)	nt	?	32µM*	nt
Cc1cnc(C2CCC2)n1C1CCN(C(=O)C2(c3ccccc3)CC2)CC1	i	-16%	-21%	-3%
Cc1onc(-c2cnn(C)c2NCc2ccc(C#N)cc2)c1C(=O)N(C)c1ccccc1	i	45µM*	?	-3%[70.6 µM]
COc1ccc(OC)c(NC(=O)Nc2cccc(-c3ccc(N4CCCCC4)nn3)c2)c1	0.25µM*	-22%	?	13µM*
COc1ccc(CCN2CCCC3(C2)C(=O)N(C)C(=O)N3C)cc1 (stereo not given)	nt	-27%	-4%	nt
COc1ccc(CN2C(=O)[C@@H]3C[C@@H](CN3Cc3ccccc3)Oc3ccccc32)cc1	i	?	50µM*	-22%[70.6 µM]
COc1ccc2nc([C@H]3CCN(Cc4cccc(OC(F)(F)F)c4)C3)[nH]c2c1	?	89µM*	100µM*	?
CC(C)(C)c1[nH]nc2c1C(c1ccnc3ccccc13)CC(=O)N2 (stereo not given)	i	32µM*	-8%	-5%
CCOc1ccc2c(n1)CCN(C(=O)CCc1ccccc1)C2	i	-16%	?	-5%
Cc1ccc(OCC(=O)N2CCC(Cc3n[nH]c(C)n3)CC2)cc1	i	-2%	-15%	-3%
COCCNc1cc2c(cn1)CN(Cc1ccccc1)CCN2	?	?	?	-3%[70.6 µM]
COc1cc(Cl)c(C)cc1NC(=O)CN1C(=O)NC(c2ccc(Cl)cc2)C2=C1COC2=O (stereo not given)	i	18µM*	16µM*	-15%
N#Cc1ccc(C(=O)N2CCO[C@@H](COc3ccccn3)[C@@H]2c2ccccc2)cc1	nt	-28%	?	nt
O=C1NCCCCCCN(C(=O)c2ccco2)[C@H]2C[C@H](C(=O)N3CCc4ccccc4C3)C[C@@H]12	i	-2%	-26%	0%
Cc1nn(-c2ccc(F)cc2)c(Oc2ccccc2F)c1CCC(=O)N(C)C(C)C	i	?	35µM*	-16%
COc1cccc(CNC(=O)C2CCN(C(=O)c3nnn4c3COC(c3ccc(C)cc3)C4)CC2)c1 (stereo not given)	?	-5%	-23%	0%
CN(C)c1ccc(C(=O)N[C@H]2C[C@@H](c3nc(-c4ccc5c(c4)OCO5)no3)N(C)C2)cc1	i	?	?	-19%
Cc1nn(-c2ccccc2)c2c1C(C(C)C)N(C1CCN(C(=O)C3CC3)CC1)C2=O (stereo not given)	nt	-28%	-19%	nt
O=C(N[C@H]1CO[C@H]2[C@@H]1OC[C@@H]2Nc1nccc(-c2ccccc2)n1)N1CCOCC1	i	0%[174 µM]	-8%[172 µM]	5%[70.6 µM]
